# Source: PubChem BioAssay (NCI)
# Compounds without any hit were thinned out: in the full panel of roughly 83,000, 20% have a hit.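 The test compound was applied at a single concentration to cells in 96-well plates for 48 hours, and percent growth was recorded.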 Unmarked numbers belong to inactive results. Calls of active or inactive are those of the source. Rule for the calls: active = growth percent below 10; inactive = the rest.
# What was measured:
# Assay in all cases: NCI-60 one-dose screen, 48 h (100 = growth as untreated, 0 = no growth, -100 = all killed)
# Settings in all cases: 10 µM
# [1] = test system: NCI-H23 lung
# [2] = test system: NCI-H226 lung
# [3] = test system: HOP-62 NSCLC
# [4] = test system: NCI-H460 lung
# [5] = test system: HOP-92 NSCLC
# [6] = test system: NCI-H522 lung
# [7] = test system: A549/ATCC NSCLC
# [8] = test system: 786-0 renal
# [9] = test system: COLO 205 colon
# [10] = test system: DU-145 prostate
# [11] = test system: K-562 leukemia
# [12] = test system: MALME-3M melanoma
# [13] = test system: MDA-MB-231 breast
# [14] = test system: RXF 393 renal
# [15] = test system: SF-268 CNS
# [16] = test system: SF-295 CNS
# [17] = test system: SF-539 CNS
# [18] = test system: UACC-257 melanoma
# [19] = test system: M14 melanoma
Compound,growth [1],growth [2],growth [3],growth [4],growth [5],growth [6],growth [7],growth [8],growth [9],growth [10],growth [11],growth [12],growth [13],growth [14],growth [15],growth [16],growth [17],growth [18],growth [19]
Cc1cc(SC#N)cc(C(C)(C)C)c1O,93.1%,102%,100%,104%,81.7%,68.1%,81.9%,101%,101%,110%,91.3%,85.8%,113%,118%,103%,102%,95.6%,94.1%,90.3%
C(=N\Nc1ncnc2sc3c(c12)CCNC3)/c1cccc2ccccc12,98.9%,97.1%,79.9%,62.8%,93.4%,97%,67.6%,59.5%,63.5%,100%,2.84% (active),92.6%,66%,85%,97.5%,104%,85.8%,104%,95%
C1CN(CC2CCC(CN3CCOCC3)O2)CCO1 (stereo not drawn),98.6%,107%,95.1%,110%,120%,66.2%,96.9%,99.7%,60.8%,111%,63.1%,-4.36% (active),118%,112%,104%,99.7%,98%,103%,95.9%
CS(=O)(=O)c1nccc(-c2c(-c3cccc(O)c3)nc3sccn23)n1,109%,95.4%,95.9%,97.4%,29.8%,-2.17% (active),97.5%,77.2%,114%,90.9%,101%,94.7%,74.4%,85%,98.5%,103%,92.4%,92.9%,94%
Cc1ccc(N=Nc2ccccc2)cc1,95.1%,108%,90.5%,105%,90.9%,84.2%,87.8%,89.6%,106%,111%,112%,98.4%,109%,106%,99.8%,90.3%,100%,88%,90.9%
COc1ccc(N=Nc2cc(OC)c(OC)c(OC)c2)cc1,77.3%,92.4%,66.9%,87.5%,79.4%,57%,73%,98.2%,87.2%,97.3%,69.4%,77.9%,89.4%,86%,91.3%,83.6%,82.6%,84.9%,74.3%
CCNCC(=O)Nc1ccc(C(=O)OCC)cc1,99.9%,109%,90.5%,99.5%,113%,88.7%,103%,89.6%,108%,104%,96.6%,110%,119%,124%,93.6%,102%,100%,96.7%,102%
Nc1ncnc2c1ncn2C1(CO)OCC(O)C(O)C1O (stereo not drawn),96.8%,107%,91.4%,107%,113%,82.4%,96.7%,101%,113%,104%,110%,98.6%,109%,110%,95.3%,101%,96.5%,101%,97%
CCOC(=O)c1cc(C(=O)c2cc(OC)cc(OC)c2)n2nc(C)ccc12,37.2%,78.6%,48.4%,10.8%,13.9%,-10.9% (active),26.9%,34.4%,-11.5% (active),21.9%,10.3%,74.3%,52.6%,13.6%,62.4%,23.9%,3.84% (active),59.5%,11.4%
Cc1ccc(/C=C2/C(=O)N(C)c3ccc(S(=O)(=O)Nc4ccc(C(C)(C)C)cc4)cc32)s1,67%,63.9%,24.8%,98%,79.2%,75.5%,68.5%,67.4%,86.5%,87.3%,79.8%,57.6%,35.2%,41.8%,67.4%,88%,23%,85.7%,83.1%
C=CCSC(CC)(CC)C(=O)NC,99.4%,97.8%,102%,103%,106%,86.5%,94.9%,104%,120%,120%,98.3%,115%,114%,107%,112%,105%,103%,92.1%,103%
COC(=O)C1(O)NC(=C(C#N)C#N)C(C#N)=C1C(=O)c1ccc(OC)c(OC)c1 (stereo not drawn),103%,93.6%,96.1%,100%,90.3%,90.3%,91.9%,101%,120%,111%,100%,103%,119%,100%,98.5%,105%,104%,81.7%,97.9%
COc1cc(-c2nn(-c3cccc(NC(=O)CCN4CCN(Cc5ccccc5)CC4)c3)cc2-c2ccncc2)ccc1Cl,20.8%,54%,24%,1.48% (active),-0.56% (active),-31.4% (active),11.6%,-59.9% (active),-50.9% (active),7.55% (active),-43.1% (active),-60.7% (active),-14.7% (active),-50.6% (active),19.1%,-46.5% (active),-74.3% (active),-58.2% (active),-61.3% (active)
C/C(=N\O)c1ccc(NC(=O)CSc2nnc(-c3ccccc3)n2-c2ccccc2)cc1,76.6%,72.4%,64.7%,66.7%,30.1%,-34.7% (active),81.9%,80.5%,53.3%,90.6%,95.8%,82.9%,67.9%,99.9%,99.8%,92.2%,52.6%,94.5%,91.8%
CC(C)(C)OC(=O)N1CCc2c(sc3ncnc(N/N=C/c4cccc(Br)c4)c23)C1,55.3%,67.3%,45.1%,20.9%,75.6%,34.2%,45.7%,50.7%,13.1%,62.4%,19.3%,66.9%,49.9%,63.5%,63.9%,64.7%,53.3%,80.8%,43%
CN1C(=O)C2(Nc3cc(Cl)ccc3S2)c2cc(Cl)ccc21 (stereo not drawn),82.7%,80%,101%,95.2%,71.7%,95.2%,97.3%,102%,93.2%,104%,75.4%,113%,69.3%,106%,93.8%,99.3%,106%,101%,102%
NC(=O)c1cccc(-n2ccc3cc(NC(=O)Nc4ccc(Cl)c(C(F)(F)F)c4)ccc32)n1,82.2%,66.2%,86.5%,68%,97.6%,64.7%,68.2%,49.1%,85.6%,95%,59.3%,87.8%,75.8%,2.44% (active),76.6%,58.2%,44.2%,93.3%,78.8%
